From PubChem BioAssay (NCI)
This is part of a sample that, as a whole, favours compounds with a hit. Of some 79,000 tested, about 15% had one in any assay. Values without a mark were called inactive. Active and inactive are the calls of the source. Cut-off read from the data, not from the text of the source: active = growth inhibition above about 70%; inactive = the rest.

Columns and labels:
[1] = NCI Yeast Anticancer Drug Screen. Data for the rad50 strain (AID 155);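 note: 0% = growth of vehicle-only cultures of the same strain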; conditions: S. cerevisiae rad50 strain growth inhibition; at 50.0 µM; stronger effect = higher value
Outline: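 Relative growth inhibition (compound vs vehicle) was measured in yeast with a defined repair-gene alteration.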

[2] = NCI Yeast Anticancer Drug Screen. Data for the mec2-1 strain (AID 157); conditions: S. cerevisiae mec2-1 strain, at 50.0 µM, stronger effect = higher value
Outline: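 Vehicle-treated cultures served as reference for growth inhibition of compound-exposed mec2-1 yeast.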

[3] = NCI Yeast Anticancer Drug Screen. Data for the sgs1 mgt1 strain (AID 161);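 note: 0% = growth of cultures given vehicle only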; conditions: S. cerevisiae sgs1 mgt1 strain, at 50.0 µM, stronger effect = higher value
Outline: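 Mutant yeast exposed to compound; growth scored against vehicle-only wells.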

[4] = NCI Yeast Anticancer Drug Screen. Data for the cln2 rad14 strain (AID 165);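 note: 0% = growth equal to vehicle treated cultures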; conditions: S. cerevisiae cln2 rad14 strain, at 50.0 µM, stronger effect = higher value
Outline: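 Each compound was tested on cln2 rad14 yeast. Inhibition of growth was calculated against vehicle-exposed controls.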

[5] = NCI Yeast Anticancer Drug Screen. Data for the bub3 strain (AID 167); conditions: S. cerevisiae bub3 mutant strain, at 50.0 µM, stronger effect = higher value
Outline: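 Screening used yeast with an engineered genetic alteration affecting cell cycle control. Compound-exposed cultures were compared with vehicle cultures, and reduced growth was taken as inhibition.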

[6] = NCI Yeast Anticancer Drug Screen. Data for the mlh1 rad18 strain (AID 175); conditions: S. cerevisiae mlh1 rad18 strain growth inhibition; at 50.0 µM; stronger effect = higher value
Outline: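 Vehicle-treated cultures served as the reference for growth inhibition in a yeast strain carrying DNA damage repair alterations exposed to each compound.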

SMILES | growth inhibition [1] | growth inhibition [2] | growth inhibition [3] | growth inhibition [4] | growth inhibition [5] | growth inhibition [6]
CC(=O)NC(Cc1cc(I)c(OC(C)=O)c(I)c1)C(C)=O (configuration not stated) | 5.45% | 7.1% | 0.7% | 14.6% | 4% | -18.4%
O=CC(=O)c1ccccc1O | 30.1% | 36.6% | 44.9% | 18.3% | 37% | 75.7% (active)
OC1c2ccccc2-c2ccccc21 | 35.6% | 0.95% | -15.4% | -22.3% | 6.8% | 25.2%
O=C1NC(=Nc2ccccc2Cl)SC1C(=O)Nc1ccc([N+](=O)[O-])cc1[N+](=O)[O-] (configuration not stated) | 8.1% | 7.85% | -34.4% | -28.6% | 7.6% | -12.1%
O=C1CSC(=S)N1c1ccccc1 | 2.2% | -3.8% | -3.6% | -4.75% | 0.8% | 2.9%
COC(=O)c1ccncc1 | -2.6% | 2.95% | -2.8% | -35.8% | 10.4% | -0.45%
COc1cc(C2c3cc4c(cc3OC(C)(N3CCCC3)C2C)OCO4)cc(OC)c1OC (configuration not stated) | -25.4% | 6.95% | -9.8% | 14.2% | -2.55% | 0.25%
CC1C2CCC3(CCC4C5(C)CCCC4(CN(CCO)C5)C3C2)C1O (configuration not stated) | 2.1% | -24.4% | 5.3% | 13.8% | -2.4% | -8.4%
CC(C)CC(O)C(CC(=O)Nc1ccccc1)S(=O)(=O)c1ccccc1 (configuration not stated) | -21.9% | -16.4% | -6.3% | -28.6% | -15.1% | -11.8%
Cc1ccc(S(=O)(=O)NN=C2C(C)(C)C(=O)C2(C)C)cc1 | -1.5% | -1.1% | -32.9% | 32.1% | -2.25% | -6.45%
CNC(=O)OCc1c(COC(=O)NC)c(-c2ccccc2)n(-c2ccccc2)c1C | 24.4% | 27.8% | 44.8% | 37.9% | 22.9% | 88.1% (active)
Cc1ccc2nc[nH]c(=O)c2c1 | -1.1% | 13.3% | 7.85% | -70.6% | 19.4% | -12.8%
O=C(Nc1cccc2c(NC(=O)N3CCCCC3)cccc12)N1CCCCC1 | -16.2% | -26.2% | 1.25% | 4.1% | 9.55% | 2.8%
CC(C)(C)C1CCC(C(=O)O)CC1 (configuration not stated) | 24.4% | -3.05% | 19.8% | 10.6% | 5.6% | 24.9%
NC(=O)Nc1ccc(Cl)cc1[N+](=O)[O-] | -4.35% | -8.5% | 17.6% | -46.5% | -6.45% | -7.1%
COc1c(C)cc2c(C(C)C)c(O)c(O)c(C=O)c2c1O | 86.1% (active) | 88.2% (active) | 80.5% (active) | 79% (active) | 80.8% (active) | 76.3% (active)
C[CH2][Ge]([CH2]C)[CH2]C.C[CH2][Ge]([Cl])[CH2]C | 76.3% (active) | 3.45% | 52.9% | -10.2% | 41.8% | 74.5% (active)
O=C(C[n+]1ccc2ccccc2c1)c1ccc(Br)cc1 | -17.1% | 12.3% | 1.8% | -0.65% | -11.9% | 28.9%
CC(NCc1c(O)ccc2c(-c3ccccc3)cc(=O)oc12)C(=O)O (configuration not stated) | -39.4% | -19.1% | -32.6% | 4.35% | -4.95% | -14.8%
O=S(Cc1cc2c(cc1Br)OCO2)c1ccccc1 (configuration not stated) | -27% | -33.5% | -20% | -22.4% | -37.7% | -29.1%
CC1=CC(=O)C(=Ic2ccccc2)C(=O)O1 | 11.2% | -8.25% | 4.6% | 9.65% | -3.85% | 14.6%

SMILES | growth inhibition [1] | growth inhibition [2] | growth inhibition [3] | growth inhibition [4] | growth inhibition [5] | growth inhibition [6]
NC(=O)C1C2C=CC(O2)C1C(=O)O (configuration not stated) | -26.6% | -12.9% | -10.3% | -23.6% | -1.9% | 5.4%
Nc1nc(Cc2ccccc2)nc2[nH]ncc12 | 3.85% | 6.3% | 3.2% | -18.5% | -8.9% | -1.6%
CC1=C(CCC(C)CO)OC2CC3C4CCC5CC(O)CCC5(C)C4CCC3(C)C12 (configuration not stated) | -4.5% | -22.6% | -24.7% | -1.9% | -21.1% | -16.4%
OCc1ccc(F)cc1 | -6.35% | -14.6% | -7.5% | 3.25% | -10.8% | 3.45%
O=C(c1ccc(Cl)cc1Cl)N(/N=C/C=C/c1ccccc1)c1nnc(-c2ccccc2)c(-c2ccccc2)n1 | -17.1% | 8.8% | -21.3% | 32.5% | 2.2% | 13%
CN(C)C(=NN)N(C)C | 0.5% | -2.3% | 1.55% | -34% | 3.6% | -3.9%
NC(=S)c1ccccc1N=Cc1cccs1 | 26.8% | 16.1% | 14.2% | -7.7% | 53.6% | 41.5%
CC1CCC2C(C)(C)CC3(C)CCC1C23O (configuration not stated) | 29.9% | 45.5% | 81% (active) | 30.4% | 61.6% | 83.2% (active)
CC1(C)CC(Nc2ccccc2)=CC(=Nc2ccccc2)S1 | -13.1% | -11.2% | -3.55% | -25.2% | -32.5% | -14.2%
CC(C)(C)NNC(=O)/C(=C/c1ccc(Oc2ccc(Cl)c(Cl)c2)cc1)NC(=O)c1ccccc1 | 7.45% | 1.1% | 2.1% | -4.2% | -1.6% | 16.1%
O=c1c(O)c(-c2ccccc2)oc2c(CP(=O)(O)O)cccc12 | 5.05% | -19.1% | -17.3% | -12.5% | -2.45% | -18%
O=[N+]([O-])c1cccc(Cc2nc3ccccc3nc2-c2ccccc2)c1 | 34.9% | 18.2% | 13.7% | 4.1% | 48.6% | 37.7%
CCCc1nc2ccccc2c(=O)n1/N=C/c1ccc(Cl)cc1 | 0.5% | 7.3% | -0.4% | 5.7% | 0.9% | 7.95%
C(=C\c1nc2ccccc2nc1/C=C/c1ccccc1)/c1ccccc1 | -25.9% | -9.4% | -13.8% | -12.3% | 2.7% | 9.45%
COc1ccc(C2CC(c3ccccc3)=NN2c2ccccc2)cc1 (configuration not stated) | 0.75% | -14.4% | 5.85% | -7.55% | 4.85% | 7.95%
Cn1cnc(CC(=O)O)c1 | 4.85% | -6.6% | -12.5% | 5.25% | 11% | -0.05%
CN(C)Cc1cc(C=O)cc(CN(C)C)c1O | 10.3% | 4.6% | -29.2% | 13.4% | 10.7% | 5.8%
COc1c(C(=O)/C(=N/Nc2cccc(Cl)c2)C(C)=O)c(O)c(OC)c2occc12 | -5.15% | -8% | -6.6% | -8.5% | 8.2% | 7.65%
OCC(O)C(O)C(O)C(O)C(O)C(O)CO (configuration not stated) | 1.8% | 3.65% | 7.35% | 5.75% | -1.2% | 3.35%
CC(O)C1OC(n2cnc3c(=O)[nH]cnc32)C(O)C1O (configuration not stated) | -9.45% | -24.9% | -0.65% | -0.85% | -7.05% | -22.9%
CCC(=O)CC(=O)C(=O)OC | 6.25% | 14.6% | -8.45% | -15.7% | 3.5% | 17%
